# Assay results as given in PubChem BioAssay (NCI).
# About 83,000 compounds went through this panel and 20% of them were active in at least one assay; those are over-represented in the sample as a whole.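 Note: values are percent growth. 100 is the growth of untreated cells, values between 100 and 0 indicate rising inhibition; between -100 and 0 indicates cell death.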 Active and inactive are the calls of the source. The calls were made as follows: active = growth percent below 10; inactive = the rest.
# Test system: SNB-19 CNS
# Test: NCI-60 one-dose screen, 48 h (100 = growth as untreated, 0 = no growth, -100 = all killed)
# Conditions: 10 µM unless noted
row,SMILES,growth
1,CC1Cc2c(N(C)C)ncnc2N(C)c2ccc(O)cc21 (stereo unspecified),83.1% (inactive)
2,O=S(=O)(NCCCNc1cc(-c2cn(-c3ccccc3)nc2-c2cccc(O)c2)ccn1)c1ccc(C(F)(F)F)cc1,51.4% (inactive)
3,Cc1ccc(S(=O)(=O)N2CCC(C(=O)Nc3ccc(F)cc3F)CC2)cc1,86.5% (inactive)
4,COc1ccc2c(c1)NC(=O)CN2c1nc(NC2CC2)nc2ccccc12,29.9% (inactive)
5,C=C1C(=O)O[C@H]2[C@H]1CC/C(COC(=O)NCCc1cccc(OC)c1)=C\CC[C@@]1(C)O[C@@H]21,56.9% (inactive)
6,COc1cc(-c2csc(NC(=O)c3cc(C(F)(F)F)cc(C(F)(F)F)c3)n2)cc(OC)c1OC,29.9% (inactive)
7,Clc1nc(Cl)c2ncn(C/C=C/Cn3cnc4c(Cl)nc(Cl)nc43)c2n1,74.5% (inactive)
8,Cc1ccc2c(c1)C(C)Cc1c(ncnc1-n1cnc3ccccc31)N2C (stereo unspecified),34% (inactive)
9,CCN(CC)S(=O)(=O)c1ccc2[nH]c(=O)cc(C(=O)Nc3ccc(OC)cc3OC)c2c1,104% (inactive)
10,COC(=O)CCCCCN=Cc1c(O)c(O)c(C(C)C)c2cc(C)c(-c3c(C)cc4c(C(C)C)c(O)c(O)c(C=NCCCCCC(=O)OC)c4c3O)c(O)c12,20.6% (inactive)
11,CCC(=O)Oc1ccc2c(c1)CC[C@@H]1[C@@H]2CC[C@]2(C)C[C@H](OC(=O)CC)C[C@@H]12,77.7% (inactive)
12,C=C1C(=O)O[C@H]2[C@H]1CC/C(COC(=O)NCc1cc(OC)cc(OC)c1)=C\CC[C@@]1(C)O[C@@H]21,42.3% (inactive)
13,O=C(Nc1ccc(I)cc1)c1cc([N+](=O)[O-])ccc1O,35.4% (inactive)
14,O=C(CNC(=O)c1cccc2ccccc12)Nc1ccccc1Oc1ccccc1,33.8% (inactive)
15,O=C(/C=C/CN1CCOCC1)Nc1cc2c(Nc3ccc(F)c(Cl)c3F)ncnc2cc1OCCOC(F)F,70% (inactive)
16,O=C(NCCc1c[nH]c2ccccc12)C1Cc2ccccc2CN1C(=O)c1ccco1 (stereo unspecified),112% (inactive)
17,Nc1cc2c(cc1N)-c1cc(N)c(N)cc1C2,107% (inactive)
18,COc1ccc(/C(=N\O)c2cc(OC)c(OC)c(OC)c2)c(OC)c1N,32.8% (inactive)
19,CCC(c1ccc(OC)cc1)C(CC)c1ccc(O)c(CN2CCCC2)c1 (stereo unspecified),40.6% (inactive)
20,CC(C)(C)c1cc(-c2nc3ccc(N4CCN(CCO)CC4)cc3[nH]2)cc(C(C)(C)C)c1O,74% (inactive)
21,OCc1c(-c2ccccc2)nc2sccn12,85.5% (inactive)
22,O=C(OCCCCOC(=O)n1cnc2ccccc21)n1cnc2ccccc21,97.7% (inactive)
23,OC1CC2c3ccccc3C1c1ccccc12 (stereo unspecified),117% (inactive)

# Test system: U251 CNS
# Test: as above
# Conditions: 10 µM unless noted
row,SMILES,growth
1,N#Cc1c(NC(=O)c2ccc([N+](=O)[O-])o2)[n+]([O-])c2cc(F)c(F)cc2[n+]1[O-],102% (inactive)
2,CC(C)(C)OC(=O)N1C/C(=C\c2cccs2)C(=O)/C(=C/c2cccs2)C1,83.7% (inactive)
3,CC(Cc1nnc(SCC(=O)Nc2ccc(I)cc2)n1N)c1ccccc1 (stereo unspecified),92.7% (inactive)
4,COC(=O)CC/C(C)=N\Nc1ccc([N+](=O)[O-])cc1,68.4% (inactive)
5,COc1ccccc1OCC(=O)Nc1sc2c(c1C(N)=O)CCC2,60.9% (inactive)
6,CC(=O)N1Cc2ccccc2C(C)Cc2cc(Cl)ccc21 (stereo unspecified),105% (inactive)
7,COc1ccc(/C(=N/O)c2cc(OC)c(OC)c(OC)c2)c(OC)c1N,27.5% (inactive)
8,CC(C)CCC[C@@H](C)[C@H]1CC[C@H]2[C@@H]3CC[C@H]4C/C(=N/O)CC[C@]4(C)[C@H]3CC[C@]12C,96.6% (inactive)
9,C/C(=N\NC(=O)CC#N)c1cc2cc(Cl)ccc2o1,89.3% (inactive)
10,CCC#CC[C@H]1C/C=C2/C(=O)C=C[C@@H]2C/C=C\CCCC(=O)O1,-11.2% (active)
11,Cc1cc(C(=O)O)c(N)c(C)n1,104% (inactive)
12,CCCCCCOc1ccc(C2(Cl)c3ccccc3N(C)c3ccccc32)cc1,-8.78% (active)
13,CC(C)N(Cc1ccc(CN(C(=O)CCl)C(C)C)cc1)C(=O)CCl,-41% (active)
14,COc1cc(-n2nc(C(=O)Nc3ccc(C(=O)O)cc3)nc2-c2ccccc2)cc(OC)c1OC,102% (inactive)
15,NC(=O)NNC(=O)c1ccccc1,97.7% (inactive)
16,CC1Cc2c(N(C)C)ncnc2N(C)c2ccc(O)cc21 (stereo unspecified),78.9% (inactive)
17,O=S(=O)(NCCCNc1cc(-c2cn(-c3ccccc3)nc2-c2cccc(O)c2)ccn1)c1ccc(C(F)(F)F)cc1,36.8% (inactive)
18,Cc1ccc(S(=O)(=O)N2CCC(C(=O)Nc3ccc(F)cc3F)CC2)cc1,101% (inactive)
19,COc1ccc2c(c1)NC(=O)CN2c1nc(NC2CC2)nc2ccccc12,11.8% (inactive)

row,SMILES,growth
1,C=C1C(=O)O[C@H]2[C@H]1CC/C(COC(=O)NCCc1cccc(OC)c1)=C\CC[C@@]1(C)O[C@@H]21,66% (inactive)
2,COc1cc(-c2csc(NC(=O)c3cc(C(F)(F)F)cc(C(F)(F)F)c3)n2)cc(OC)c1OC,21% (inactive)
3,Clc1nc(Cl)c2ncn(C/C=C/Cn3cnc4c(Cl)nc(Cl)nc43)c2n1,57.4% (inactive)
4,Cc1ccc2c(c1)C(C)Cc1c(ncnc1-n1cnc3ccccc31)N2C (stereo unspecified),18.4% (inactive)
5,CCN(CC)S(=O)(=O)c1ccc2[nH]c(=O)cc(C(=O)Nc3ccc(OC)cc3OC)c2c1,108% (inactive)
6,COC(=O)CCCCCN=Cc1c(O)c(O)c(C(C)C)c2cc(C)c(-c3c(C)cc4c(C(C)C)c(O)c(O)c(C=NCCCCCC(=O)OC)c4c3O)c(O)c12,3.85% (active)
7,CCC(=O)Oc1ccc2c(c1)CC[C@@H]1[C@@H]2CC[C@]2(C)C[C@H](OC(=O)CC)C[C@@H]12,48.3% (inactive)
8,C=C1C(=O)O[C@H]2[C@H]1CC/C(COC(=O)NCc1cc(OC)cc(OC)c1)=C\CC[C@@]1(C)O[C@@H]21,40.7% (inactive)
9,O=C(Nc1ccc(I)cc1)c1cc([N+](=O)[O-])ccc1O,31.1% (inactive)
10,O=C(CNC(=O)c1cccc2ccccc12)Nc1ccccc1Oc1ccccc1,11.5% (inactive)
11,O=C(/C=C/CN1CCOCC1)Nc1cc2c(Nc3ccc(F)c(Cl)c3F)ncnc2cc1OCCOC(F)F,81.2% (inactive)
12,O=C(NCCc1c[nH]c2ccccc12)C1Cc2ccccc2CN1C(=O)c1ccco1 (stereo unspecified),98.5% (inactive)
13,Nc1cc2c(cc1N)-c1cc(N)c(N)cc1C2,99.1% (inactive)
14,COc1ccc(/C(=N\O)c2cc(OC)c(OC)c(OC)c2)c(OC)c1N,18.3% (inactive)
15,CCC(c1ccc(OC)cc1)C(CC)c1ccc(O)c(CN2CCCC2)c1 (stereo unspecified),7.11% (active)
16,CC(C)(C)c1cc(-c2nc3ccc(N4CCN(CCO)CC4)cc3[nH]2)cc(C(C)(C)C)c1O,16% (inactive)
17,OCc1c(-c2ccccc2)nc2sccn12,95.6% (inactive)
18,O=C(OCCCCOC(=O)n1cnc2ccccc21)n1cnc2ccccc21,99.5% (inactive)
19,OC1CC2c3ccccc3C1c1ccccc12 (stereo unspecified),95.8% (inactive)
